# Data reported in PubChem BioAssay AID382 (SGCOxCompounds, 2006).
# The source made the active and inactive calls. How the calls were made is not given here.
# Target: Dual specificity protein kinase CLK1 (Homo sapiens) (UniProt P49759)
# Test: ligand-induced CLK1 melting temperature shift – biophysical, recombinant human kinase, DSF (AID 382)
# Details: Recombinant CLK1, thermal shift (DSF), at 10 µM, protein 2 µM, buffer 10 mM HEPES, NaCl 150 mM, hits give high values
# Dual specificity protein kinase CLK1 (Homo sapiens), sequence (P49759 whole entry, looked up): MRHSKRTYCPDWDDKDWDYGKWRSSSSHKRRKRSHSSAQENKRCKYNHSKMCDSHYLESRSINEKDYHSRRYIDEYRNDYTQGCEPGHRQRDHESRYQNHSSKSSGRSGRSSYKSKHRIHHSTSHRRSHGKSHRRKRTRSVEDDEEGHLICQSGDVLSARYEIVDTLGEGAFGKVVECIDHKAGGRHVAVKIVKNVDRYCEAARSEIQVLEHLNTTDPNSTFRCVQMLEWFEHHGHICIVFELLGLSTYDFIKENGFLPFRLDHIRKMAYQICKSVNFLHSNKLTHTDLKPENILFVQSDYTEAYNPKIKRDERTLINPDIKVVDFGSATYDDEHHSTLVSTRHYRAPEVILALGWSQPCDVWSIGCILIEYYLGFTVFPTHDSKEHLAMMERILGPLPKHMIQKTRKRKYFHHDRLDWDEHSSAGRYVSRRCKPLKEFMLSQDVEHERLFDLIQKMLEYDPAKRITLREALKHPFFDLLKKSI
row,Structure (SMILES),Tm shift
1,CCn1cnc2c(Nc3cccc(Cl)c3)nc(N[C@@H]3CCCC[C@@H]3N)nc21,6.54 Celsius (active)
2,O=C1NC(=O)c2c1c1c3ccccc3n3c1c1c2c2ccccc2n1[C@@H]1CCC3O1,6.44 Celsius (active)
3,O=C1Nc2ccccc2/C1=C\c1cnc[nH]1,3.76 Celsius (active)
4,COc1ccc2c(c1)/C(=C/c1cnc[nH]1)C(=O)N2,3.63 Celsius (active)
